Twelve molecules from PubChem BioAssay AID624441 (Broad Institute, 2012) can be followed below.

Unmarked numbers belong to inactive results.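 Rule for the calls: active = activation curve reaches 40% at a concentration no higher than the top valid dose tested; inactive = signal falling instead of rising, plus the rest.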

This experiment in a line: reactive oxygen species induction in U2OS, dose response, U2OS cells, fluorescence, dry powder (AID 624441). The settings on record: U2OS ROS induction, H2DCF-DA fluorescence, stronger effect = higher value; at 19.5 µM unless noted.
With `Nc1nc(S(=O)(=O)Cc2ccccc2)ns1`, the max activation was 20.7% [at 0.0195 µM].

Take `Cc1ccccc1CSc1nnc(N)s1`: the max activation was 9.38%.

Take `Nc1nc(SCc2ccccc2Cl)ns1`: the max activation is 15.6% [at 0.0001 µM].

In the case of `O=C(Nc1ccccc1)Nc1nc(SCc2ccccc2)ns1`, the max activation was -12% [at 10 µM].

With `O=C(Nc1nc(SCc2ccccc2)ns1)C1CC=CCC1` (configuration not stated), the max activation was 33.9% [at 38 µM].

For `Cc1ccccc1CSc1nsc(N)n1`, the max activation was 36.4% [at 5 µM].

For `Nc1nc(SCc2ccc(Cl)cc2Cl)ns1`, the max activation is 43.7%.

In the case of `Nc1nc(SCc2ccccc2)ns1`, the max activation is 18.5% [at 0.3 µM].

Regarding `O=C(Nc1nc(SCc2ccccc2)ns1)C1CCC1`, the max activation is 11.4%.

As for `Cc1cccc(CSc2nsc(N)n2)c1`, the max activation is 19.3% [at 1.2 µM].

With `Cc1ccccc1CSc1n[nH]c(N)n1`, the max activation was 26% [at 0.0195 µM].

Take `Nc1nc(SCc2ccc(F)cc2)ns1`: the max activation was 27%.
